Experimental findings from PubChem BioAssay (EPA / NIEHS) are described below.

A structure can be active in one record and inactive in another. Calls of active or inactive are those of the source. The calls were made as follows: active = hit-call score of the fitted dose curve at least 0.9, where 1 is the maximum; inactive = score below 0.9.

Read-out in the experiment: Monokine induced gamma interferon (MIG), CXCL9 (gene 4283)
In words: BSK_3C_MIG: BioMAP Diversity Plus: 3C Assay for Monokine induced gamma interferon (MIG) Biomarker Activity (AID 2283021).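 As to AC50: MIG protein level measured by immunoassay in the treated endothelial cultures.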 The settings on record: primary human endothelial cells (HUVEC); actives raise or lower the signal. On the procedure: BSK_3C is a cell-based, multiplexed-readout assay that uses umbilical vein endothelium, a human vascular primary cell, with measurements taken at 24 hours after chemical dosing in a 96-well plate.BSK_3C_MIG is an assay component measured in the BSK_3C assay. It measures MIG antibody related to regulation of gene expression using ELISA technology.Data from the assay component BSK_3C_MIG was analyzed into 1 assay endpoint. This assay endpoint, BSK_3C_MIG, was analyzed with bidirectional fitting relative to DMSO as the negative control and baseline of activity. Using a type of binding reporter, gain or loss-of-signal activity can be used to understand changes in the signaling as they relate to the gene CXCL9. Furthermore, this assay endpoint can be referred to as a primary readout, because this assay has produced multiple assay endpoints where this one serves a signaling function. To generalize the intended target to other relatable targets, this assay endpoint is annotated to the cytokine intended target family, where the subfamily is chemotactic factor.
The levels of cell surface (or secreted, indicated by the prefix "s") biomarker endpoints were measured by ELISA. Overt cytotoxicity to cells in confluent adherent cultures (all systems other than the BT system) was assessed by measuring total protein levels using sulforhodamine B (SRB) staining in parallel cultures at the time of biomarker measurements, indicated as SRB endpoints. For proliferation assays for adherent cell types, individual cell types are cultured at sub-confluence and relative cell numbers quantified by SRB staining at time points optimized for each system (48 h: 3C and CASM3C systems; 72 h: BT and HDF3CGF systems; 96 h: SAg system). SRB was performed by staining cells with 0.1% SRB after fixation with 10% TCA and reading wells at 560 nm.Viability and proliferation of PBMC (T cells) was quantified by Alamar Blue reduction for the SAg and BT systems. For PBMC viability (referred to as PBMC Cytotoxicity within the assay endpoint names), cells were plated (75,000/well in a 96-well plate) and then chemical samples added for 1 h before addition of activators, SEB and TSST-1 (20 ng/mL final concentration each). Cells were incubated for 90 h. Then, Alamar Blue (20 uL/well) (Invitrogen, Cat DAL1100) was added for 6 h, and the plates were read with a fluorescence microplate reader at 546/580 nm (excitation/emission). For PBMC proliferation, cells were plated and activated as above but incubated for only 16 h prior to addition of Alamar Blue. Plates were read after 6 h.
Turning to `ClC1(Cl)C2(Cl)C3(Cl)C4(Cl)C(Cl)(Cl)C5(Cl)C3(Cl)C1(Cl)C5(Cl)C24Cl` (stereo not given), the outcome was inactive.
As to `CC(=O)C(Cl)C(=O)N(C)C` (stereo not given), the outcome was inactive.
Consider `CCCCCCCCc1ccc(O)cc1`, for which the half-maximal activity concentration (AC50) is 36 µM (active).
In the case of `Nc1ncc([N+](=O)[O-])s1`, the result was inactive.
`C=C(C)C(=O)[O][Sn]([CH2]CCC)([CH2]CCC)[CH2]CCC`: the AC50 is 0.148 µM (active).
As for `CCOP(=S)(OCC)Oc1ccc(S(C)=O)cc1` (stereo not given), the result was inactive.
For `ClC1=C(Cl)[C@]2(Cl)[C@H]3[C@H]([C@H]4C=C[C@H]3C4)[C@@]1(Cl)C2(Cl)Cl`, the outcome was inactive.
The same measure, in the same setting: with `O=S(=O)(c1ccc(Cl)cc1)c1ccc(Cl)cc1` the entry was “inactive”; with `Cn1sc(Cl)cc1=O`, “inactive”.
Consider `CCOP(=S)(OCC)Oc1nc(Cl)c(Cl)cc1Cl`, for which the result was inactive.
Still for that read-out and setting: the value for `ClCC(Cl)CCl` was “inactive”.
For `CC(=O)[O][Hg][c]1ccccc1`, the AC50 is 2.73 µM (active).
Take `Nc1ccc(-c2ccc(N)c(Cl)c2)cc1Cl`: the result was inactive.
Same read-out and setting: the value for `COP(=S)(OC)Oc1ccc(S(=O)(=O)N(C)C)cc1` was “inactive”; that for `COC[C@H](C)N(C(=O)CCl)c1c(C)csc1C` was “inactive”; that for `CN(C)N=O` was “inactive”.
Regarding `O=C(O)C(F)(F)C(F)(F)C(F)(F)C(F)(F)C(F)(F)C(F)(F)F`, the outcome was inactive.
`CC(C)(c1ccccc1)c1ccc(O)c(C(C)(C)c2ccccc2)c1`: the AC50 is 10.5 µM (active).
As to `CCC(C)(C)c1ccc(O)c(C(C)(C)CC)c1`, the AC50 is 13.3 µM (active).
On the same count and under the same terms, the value for `C[C@@H]1C[C@@H]([C@H](O)CC2CC(=O)NC(=O)C2)C(=O)[C@@H](C)C1` was 20.1 µM (active).
Consider `O=[N+]([O-])c1ccc2c3c(cccc13)CC2`, for which the outcome was inactive.
As for `O=C(O)C(F)(F)C(F)(F)C(F)(F)C(F)(F)C(F)(F)C(F)(F)C(F)(F)C(F)(F)C(F)(F)C(F)(F)F`, the result was inactive and the AC50 was 35.3 µM (active).
Turning to `Nc1cccc2ccccc12`, the result was inactive.
With `C(=NC1CCCCC1)=NC1CCCCC1`, the AC50 was 28.7 µM (active).
As for `CC(=O)OC(c1ccccc1)C(Cl)(Cl)Cl` (stereo not given), the result was inactive.
With `CC(C)c1ccc(CO)cc1`, the outcome was inactive.
Consider `CCSC(C)CC1CC(=O)C(C(CC)=NOC/C=C/Cl)=C(O)C1` (stereo not given), for which the outcome was inactive.
Consider `CCN1CCC2(CC1)COc1cc3c(cc12)N(C(=O)c1ccc(-c2ccc(-c4nnc(C)o4)cc2C)cc1)CC3`, for which the AC50 is 32.3 µM (active).
As for `O=C1C2(Cl)C3(Cl)C4(Cl)C(Cl)(Cl)C5(Cl)C3(Cl)C1(Cl)C5(Cl)C24Cl` (stereo not given), the AC50 is 11.4 µM (active).
Consider `C=CC(=O)OCCCCCC(C)C`, for which the outcome was inactive.
Still for that read-out and setting: the value for `COP(=S)(OC)Oc1ccc(Sc2ccc(OP(=S)(OC)OC)cc2)cc1` was “inactive”; that for `COc1cc(OC)nc(NC(=O)NS(=O)(=O)c2ncccc2C(=O)N(C)C)n1` was “inactive”; that for `Cc1ccccc1N` was “inactive”.
For `O=C(Nc1ccc2[nH]ccc2c1)c1cc2cc(F)ccc2n1Cc1cccc(F)c1`, the AC50 was 10.4 µM (active).
For `O=[N+]([O-])c1ccc(O)c([N+](=O)[O-])c1`, the outcome was inactive.
Same read-out and setting: with `NC(=O)O` the entry was “inactive”.
Same read-out and setting: with `CCOP(=S)(OCC)SCCS(=O)(=O)CC` the entry was “inactive”; with `CCC(=O)C(CC(C)N(C)C)(c1ccccc1)c1ccccc1` (stereo not given), “inactive”; with `CCNc1nc(NC(C)(C)C)nc(SC)n1`, “inactive”.
